Here are results for nine molecules from PubChem BioAssay (NCATS).

Several values for one entry are separate records, joined by “and”; a condition that tells them apart may be missing. Equal values may be shown once. Unmarked numbers belong to inactive results. Results filed as inconclusive are left out. Activity calls are given as the source filed them. Unless noted, calls follow the shape of the dose curve; as a rule, active = well fitted curve in the direction sought with a large enough effect; inconclusive = small, poorly fitted or top-dose-only effect, or another doubt; inactive = no such curve, though single readings can be large; an effect the other way counts as inactive or inconclusive.

A short description of experiment [1]: Cell Viability - BJ (AID 421; calls by dose curve;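 also: potency is read from the fitted curve at half-maximal effect; cells exposed to compound for 40 hours at 37 °C before readout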). Particulars: BJ fibroblast viability, qHTS. The method in brief: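 Normal human BJ foreskin fibroblasts, 1500/well in complete medium, treated 40 hr at 37 °C. Cellular ATP by CellTiter-Glo luminescence; normalized to DMSO and 100 uM tamoxifen, AC50 from Hill fit.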
Background: Quantitative high-throughput screening tests each substance at several concentrations.

Experiment [2] can be described thus: Cell Viability - Jurkat (AID 426;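 active = dose-dependent loss of cell ATP signal giving a full or clear fitted curve, ranked by lower potency value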; also: potency is read from the fitted curve at half-maximal effect). Particulars: qHTS. The method in brief:
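Cytotoxicity was scored as loss of cellular ATP, measured by luciferase-based luminescence, in Jurkat clone E6-1 cells after 40 h compound treatment; tamoxifen and doxorubicin served as positive controls.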

The nature of experiment [3]: Cell Viability - Hek293 (AID 427;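 active = compounds whose dose-response curve shows a full or clear partial loss of cell viability, called from curve shape rather than a numeric limit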;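 also: potency is read from the fitted curve at half-maximal effect; cells exposed to compound for 40 hours at 37 °C before reading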). The conditions noted are these: qHTS. Put shortly: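 HEK293 cells in complete medium were exposed to compound for 40 hr at 37 °C, then cellular ATP was read by CellTiter-Glo luminescence. Data were normalized to DMSO (basal) and 100 uM tamoxifen (100% inhibition), and AC50 came from Hill fits.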
A short description of experiment [4]: Cell Viability - HepG2 (AID 433; calls by dose curve;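 also: potency is read from the fitted curve at half-maximal effect; potency for ATP loss meaning cytotoxicity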). Particulars: qHTS. Put shortly:
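Read-out is luciferase-based quantitation of cellular ATP as a measure of viable HepG2 cells after 40 h treatment at 37 °C. Signal decrease is scaled between DMSO-only and 100 uM tamoxifen controls, with AC50 fitted by the Hill equation.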

Experiment [5] can be described thus: Cell Viability - MRC5 (AID 434; calls by dose curve;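 also: potency is read from the fitted curve at half-maximal effect; potency reflects cytotoxicity seen as loss of intracellular ATP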). Particulars: MRC5 lung fibroblast viability, qHTS. Put shortly:
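Decrease in intracellular ATP, quantified by luciferase light output, reflects compound toxicity toward MRC5 cells exposed for 40 hr in complete culture medium. Concentration-response curves, scaled between DMSO and 100 uM tamoxifen, gave AC50 values.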

Experiment [6] can be described thus: Cell Viability - SK-N-SH (AID 435; calls by dose curve;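 also: potency is read from the fitted curve at half-maximal effect; compound exposure lasted 40 h at 37 °C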). Particulars: SK-N-SH neuroblastoma cell viability qHTS. The method in brief: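 Luminescent ATP signal served as the viability read-out after 40 hours of compound treatment of human neuroblastoma SK-N-SH cells. Concentration-response data, scaled between DMSO and 100 uM tamoxifen, gave AC50 values by standard Hill modeling.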

For experiment [7], the target named is Mitogen-activated protein kinase 10 (Mus musculus) (UniProt Q61831). Kind of experiment: JNK3 AlphaScreen Assay (AID 530; active = well fitted curve in either direction with a large enough effect, not every such curve was filed as active;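 also: kinase came from lysate of stimulated human HepG2 cells; % is scaled to controls: 0 for no effect and ±100 for the full control effect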). The conditions noted are these: JNK3 lysate, c-Jun phosphorylation; series mostly up to 57.1 µM. The method in brief: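 Biotinylated GST-cJun(1-79) served as substrate for JNK3 in HepG2 lysates stimulated with IL-1beta and TNF-alpha. ATP was 10 uM final, pH 7.6. Ser73 phosphorylation was quantified by AlphaScreen (680 nm excitation).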
(In general: Alpha assays give light when donor and acceptor beads are brought close together.)

Experiment [8] can be described thus: Cell Viability - N2a (AID 540).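 Also: plate controls were DMSO alone for no effect and tamoxifen control for full effect; nearly all actives have a fitted effect of over 45% in size.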 The conditions noted are these: N2a mouse neuroblastoma cell viability; activity change, negative = cytotoxicity: at 92.2 µM (top of the series). The method in brief:
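In this qHTS cytotoxicity screen, ATP-dependent luciferase luminescence reports viable N2a cells after a 40 hr compound exposure in complete culture medium. Potencies are AC50 values from standard Hill equation fits.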

A short description of experiment [9]: Cell Viability - NIH 3T3 (AID 541).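 Also: plate controls were DMSO alone for no effect and tamoxifen positive control for full effect; nearly all actives have a fitted effect of over 25% in size.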 Particulars: NIH 3T3 cell viability, qHTS; activity change, negative = cytotoxicity: at 92.2 µM (top of the series). Put shortly:
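In this cytotoxicity screen, acute toxicity is scored as an ATP drop measured by CellTiter-Glo in NIH 3T3 fibroblasts following a 40 hr, 37 °C incubation with compound.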

The nature of experiment [10]: Cell Viability - HUV-EC-C (AID 542). Also: % is scaled to controls: 0 for no effect and ±100 for the full control effect; nearly all actives have a fitted effect of over 35% in size. The conditions noted are these: HUV-EC-C endothelial cell viability, qHTS; series mostly up to 92.2 µM. The method in brief: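 Concentration-dependent ATP loss in HUV-EC-C cells is the measure. Exposure lasts 40 hr at 37 °C; luminescence follows CellTiter-Glo addition, and Hill fits give AC50.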
Experiment [11] can be described thus: Cell Viability - H-4-II-E (AID 543). Also: % is scaled to controls: 0 for no effect and ±100 for the full control effect; nearly all actives have a fitted effect of over 35% in size. The conditions noted are these: H-4-II-E rat hepatoma viability; series mostly up to 92.2 µM. The method in brief:
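AC50 from Hill-modelled qHTS concentration-response curves. H-4-II-E rat hepatoma cells in complete medium, 40 hr exposure at 37 °C, viability by CellTiter-Glo ATP luminescence.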

A short description of experiment [12]: Cell Viability - SH-SY5Y (AID 544).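 Also: 0% = DMSO alone and -100% = 100 µM tamoxifen; nearly all actives have a fitted effect of over 55% in size.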 The conditions noted are these: SH-SY5Y neuroblastoma cell viability; viability change, negative = cytotoxic: at 92.2 µM (top of the series). The method in brief:
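Quantitative HTS in SH-SY5Y neuroblastoma cells, 40 hr treatment at 37 °C, ATP content by luciferase luminescence; AC50 from Hill fits.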

The nature of experiment [13]: Cell Viability - Renal Proximal Tubule (AID 545).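 Also: 0% = DMSO only and -100% = 100 µM tamoxifen; nearly all actives have a fitted effect of over 40% in size.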 The conditions noted are these: renal proximal tubule cells viability, primary cells of rat origin; activity change, negative = cytotoxicity: at 91.7 µM (top of the series). The method in brief:
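Luminescent ATP signal (CellTiter-Glo) served as the viability read-out after 40 hr compound exposure of freshly isolated rat proximal tubule cells at 37 °C. Concentration-dependent ATP loss was fitted with the Hill equation to give AC50.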

The nature of experiment [14]: Cell Viability - Mesenchymal (AID 546).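 Also: cells exposed to compound for 40 hours before reading; 0% = DMSO only and -100% = 100 µM tamoxifen.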 The conditions noted are these: mesenchymal cells viability, qHTS; activity change, negative = cytotoxicity: at 91.7 µM (top of the series). Put shortly: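 In this qHTS cytotoxicity format, glomerulus-derived human mesenchymal kidney cells received compound for 40 hr, then luciferase-based ATP quantitation. Concentration-response data were fitted with the Hill equation.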

The target in experiment [15] is Cytochrome P450 1A2 (Homo sapiens) (UniProt P05177). Nature of the experiment: p450-cyp1a2 (AID 410; calls by dose curve; also: potency is read from the fitted curve at half-maximal effect). Particulars: recombinant CYP1A2, luciferin-ME demethylation, luminescence; series mostly up to 25.6 µM. The method in brief:
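Read-out is luminescence from luciferin produced by CYP1A2 demethylation of Luciferin-ME (100uM, at Km). Detection reagent stopped the 60 min NADPH-dependent reaction; signals were normalized to 57 uM furafylline.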

The target in experiment [16] is Glucocorticoid receptor (Homo sapiens) (UniProt P04150). Kind of experiment: GR-GFP Redistribution (AID 450;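 active = compounds whose dose series gives a full or clear partial fitted curve of increased nuclear translocation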; also: potency is read from the fitted curve at half-maximal effect). Particulars: U2OS GR-GFP nuclear translocation, laser cytometry, 2 h.
For experiment [17] the target is unchanged. Kind of experiment: GR-EFC Redistribution (AID 451; calls by dose curve; also: potency is read from the fitted curve at half-maximal effect). The conditions noted are these: CHO-K1 GR-EFC translocation, beta-gal luminescence, 2 h. The method in brief:
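CHO-K1 cells stably expressing nuclear-localized β-gal enzyme acceptor and GR fused C-terminally to the enzyme donor fragment; ligand-driven nuclear translocation restores β-gal by complementation. Compounds titrated up to 46 uM final, 2 h at 37 °C; luminescence read.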

A short description of experiment [18]: Stat Signaling Pathway (AID 446; active = well fitted curve in either direction with a large enough effect, not every such curve was filed as active;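 also: ME-180 cervical cancer cells given 40 pM IL-6 alongside compound; SIE-controlled beta-lactamase reporter measured as 460/530 nm FRET emission ratio; % is scaled to controls: 0 for no effect and ±100 for the full control effect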). Particulars: ME-180 (cervical carcinoma) SIE beta-lactamase reporter, IL-6 stimulated, 5 h; series mostly up to 17.2 µM. The method in brief: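 Normalization used AC90 stimulation (300 pM IL-6) and AC90 inhibition (125 nM pan-JAK inhibitor at 40 pM IL-6). The underlying signal is SIE-driven beta-lactamase in ME-180 cells after 5 h IL-6 exposure with compound.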

Sequence of Cytochrome P450 1A2 (Homo sapiens) (P05177 whole entry, looked up): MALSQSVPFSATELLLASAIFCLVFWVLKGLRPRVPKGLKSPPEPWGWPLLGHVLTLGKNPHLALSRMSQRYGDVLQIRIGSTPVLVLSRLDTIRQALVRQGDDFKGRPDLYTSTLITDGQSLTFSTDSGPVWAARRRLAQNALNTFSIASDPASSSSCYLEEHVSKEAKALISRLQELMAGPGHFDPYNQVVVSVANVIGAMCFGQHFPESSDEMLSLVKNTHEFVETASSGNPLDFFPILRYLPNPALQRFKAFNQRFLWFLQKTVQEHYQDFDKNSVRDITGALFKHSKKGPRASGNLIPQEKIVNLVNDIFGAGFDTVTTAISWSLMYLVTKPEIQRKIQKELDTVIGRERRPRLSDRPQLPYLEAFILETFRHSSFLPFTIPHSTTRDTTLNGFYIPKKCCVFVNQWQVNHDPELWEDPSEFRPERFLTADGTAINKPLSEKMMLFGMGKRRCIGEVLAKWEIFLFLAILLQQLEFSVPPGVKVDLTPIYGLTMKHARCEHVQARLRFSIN
Sequence of Glucocorticoid receptor (Homo sapiens) (P04150 whole entry, looked up): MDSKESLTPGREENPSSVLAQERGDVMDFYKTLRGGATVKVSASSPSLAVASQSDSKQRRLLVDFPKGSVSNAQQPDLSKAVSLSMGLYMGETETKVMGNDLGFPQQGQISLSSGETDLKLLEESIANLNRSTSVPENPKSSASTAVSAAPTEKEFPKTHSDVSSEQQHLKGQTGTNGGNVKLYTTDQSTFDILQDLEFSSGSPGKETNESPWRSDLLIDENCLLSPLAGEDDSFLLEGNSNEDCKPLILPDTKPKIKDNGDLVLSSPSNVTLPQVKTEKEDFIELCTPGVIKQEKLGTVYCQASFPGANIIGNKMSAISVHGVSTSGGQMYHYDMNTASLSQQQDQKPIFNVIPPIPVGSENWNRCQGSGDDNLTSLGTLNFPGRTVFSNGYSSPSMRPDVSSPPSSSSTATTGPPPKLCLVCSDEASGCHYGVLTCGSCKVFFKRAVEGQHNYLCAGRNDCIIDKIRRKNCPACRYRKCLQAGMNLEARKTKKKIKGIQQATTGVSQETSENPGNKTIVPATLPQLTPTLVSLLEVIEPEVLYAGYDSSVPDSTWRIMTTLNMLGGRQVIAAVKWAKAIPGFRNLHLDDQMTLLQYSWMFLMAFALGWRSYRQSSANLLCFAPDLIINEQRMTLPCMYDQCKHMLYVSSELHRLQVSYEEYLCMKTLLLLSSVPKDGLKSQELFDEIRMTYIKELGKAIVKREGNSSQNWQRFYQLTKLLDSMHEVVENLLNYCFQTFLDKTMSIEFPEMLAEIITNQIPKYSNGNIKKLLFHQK

Regarding `c1ccc2occc2c1`, the Potency in experiment [1], in experiment [2], in experiment [3], in experiment [4], in experiment [5] and in [6] was over 92 µM in each case. Besides, the result in experiment [7] was inactive. The Potency result in experiment [8], in experiment [10], in [11], in experiment [12], in [13] and in experiment [14] was “inactive” in each case. Also, in [9], the activity change, negative = cytotoxicity is -5.88%.
Turning to `O=C(Oc1ccccc1)c1ccccc1O`, the Potency in experiment [1], in [2], in experiment [3], in experiment [4], in experiment [5] and in experiment [6] was over 92 µM in each case. Besides, the result in [7] was inactive. In addition, the Potency result in [8], in experiment [10], in experiment [11], in experiment [12], in [13] and in experiment [14] was “inactive” each time.
With `CN(C)c1cc2c(Nc3ccc4c(cnn4Cc4ccccc4)c3)ncnc2cn1`, the Potency in experiment [15] was 7.94 µM (active); in experiment [16] it was over 46 µM; in experiment [17], over 46 µM. In addition, the call in experiment [7] was inactive.
For the molecule `O=C(c1ccccc1)c1ccccc1`, the Potency in experiment [1], in [2], in [3], in [4], in experiment [5] and in experiment [6] was over 92 µM each time. The molecule was called inactive in experiment [7]. In addition, the Potency entry in experiment [8], in experiment [10], in [11], in [12], in experiment [13] and in experiment [14] was “inactive” throughout. The activity change, negative = cytotoxicity in experiment [9] was -23.6%.
For `C[C@@H](C1=C(CCN(C)C)Cc2ccccc21)c1ccccn1`, in [15], the Potency was 20 µM (active). Moreover, the result in experiment [7] was inactive.
On to `OC(CCCN1CCCCC1)(c1ccccc1)c1ccccc1`, for which the Potency entry in [15] was “inactive”. For the same molecule, the call in experiment [18] and in experiment [7] was inactive.
As for `CC(C)(c1ccc(O)cc1)c1ccc(O)cc1`, the Potency in [1], in experiment [2], in experiment [3], in [4], in [5] and in experiment [6] was over 92 µM each time. Further, the molecule was classed as inactive in experiment [7]. In addition, the Potency result in experiment [8], in experiment [10], in experiment [11], in experiment [12], in experiment [13] and in experiment [14] was “inactive” throughout. In addition, the activity change, negative = cytotoxicity in experiment [9] is -22.2% and -23.1%.
Consider `CC(C)N(CCC(=O)c1ccc2ccccc2c1)Cc1ccccc1`, for which the Potency is 3.98 µM (active) and 2.51 µM (active) in experiment [15]; over 46 µM in [16]; over 46 µM in experiment [17]. The molecule was called inactive in experiment [7].
Consider `Cc1ncc(CO)c(CO)c1O`, for which the Potency result in [15] is “inactive”. Also, the result in experiment [18] and in [7] was inactive.
